# In all, about 66,000 compounds went through this assay and about 960 (1.5%) showed an effect of 50% or more. The list comes from a sample in which strong results are over-represented; it also holds similar structures and randomly drawn compounds.
# System: Trypanosoma brucei
# Assay: Trypanosoma brucei 72 hour study
# Assay type: functional, organism-based
# Set-up: scale not given: in the data most compounds retested in dose-response had high values
compound,measurement,setting,value
O=C(C1CCCN(C2CCOCC2)C1)N1Cc2ccccc2C1 (stereo unspecified),Percent Effect,"30 µM, 30.03 µM",-36.54%
O=C(CN1CCSC2(CCCCC2)C1)NCC(F)(F)F,Percent Effect,"30.3 µM, […]",27.46%
O=C(CN1CCC2(CCCCC2)C1)NCC(F)(F)F,Percent Effect,"30.3 µM, […]",100.3%
CC(C)(C)C(O)CN1CCN(CC(=O)NCC(F)(F)F)CC1 (stereo unspecified),Percent Effect,"30 µM, 30.03 µM",-50.05%
CCNC(=O)[C@@H]1C[C@H](N)CN1C(=O)c1c[nH]c2ccccc12,Percent Effect,"30.3 µM, […]",-39.66%
CCN(CC)C(=O)CN1CCC2(C=Cc3cc(Cl)c(C)cc3O2)CC1,Percent Effect,"30.3 µM, […]",99.22%
Cc1cc2c(cc1Cl)C=CC1(CCN(CC(=O)N3CCCC3)CC1)O2,Percent Effect,"30.3 µM, […]",-16.81%
Cc1cc2c(cc1Cl)C=CC1(CCN(CC(=O)N3CCOCC3)CC1)O2,Percent Effect,"30.3 µM, […]",-3.407%
CNC(=O)N1C[C@H]2C[C@H](C(=O)NCc3cccnc3)[C@@H](C1)O2.O=C(O)C(F)(F)F,Percent Effect,"30 µM, 30.03 µM",41.37%
Cc1noc(C)c1C(=O)N1CCC(c2[nH]ncc2S(C)(=O)=O)C1 (stereo unspecified),Percent Effect,"30.3 µM, […]",-19.64%
CN(CC1CCOCC1)C(C(=O)O)c1cccc(F)c1F (stereo unspecified),Percent Effect,"30 µM, 30.03 µM",-18.13%
c1ccc(CCN2CCN(c3ccc4nncn4n3)CC2)cc1,Percent Effect,10 µM,-2.806%
FC(F)(F)COCCN1CCN(c2ccc3nncn3n2)CC1,Percent Effect,"30 µM, 30.03 µM",29.6%
c1ccc(OCCCN2CCN(c3ccc4nncn4n3)CC2)cc1,Percent Effect,"30 µM, 30.03 µM",53.47%
c1ccc(CCCN2CCN(c3ccc4nncn4n3)CC2)cc1,Percent Effect,10 µM,-24.8%
c1ccc(CCN2CCN(c3ccc4nncn4n3)CC2)nc1,Percent Effect,"30 µM, 30.03 µM",14.18%
Clc1ccccc1CCN1CCN(c2ccc3nncn3n2)CC1,Percent Effect,10 µM,55.98%
COCCN1CCC2(CC1)CC(NC(=O)CN(C)C)c1ccccc1O2.O=C(O)C(F)(F)F.O=C(O)C(F)(F)F (stereo unspecified),Percent Effect,"30.3 µM, […]",-3.899%
CNC(=O)[C@H]1C[C@@H]2CN(C(=O)c3ccncc3)C[C@@H]2N1S(C)(=O)=O.O=C(O)C(F)(F)F,Percent Effect,"30.3 µM, […]",-12.29%
Cc1cnc(N2CCc3cc(C(=O)O)c(N(C)C)nc3CC2)nc1.O=C(O)C(F)(F)F,Percent Effect,"30.3 µM, […]",-16.6%
O=C(NCC1CCN(CCc2ccccc2)C1)c1cc(Cl)c[nH]1 (stereo unspecified),Percent Effect,"30 µM, 30.03 µM",-9.095%
COC(=O)c1ccc(N2CCN(C(=O)c3ccco3)C(C)C2)cc1 (stereo unspecified),Percent Effect,"30.3 µM, […]",90.39%
COC(=O)c1ccc(N2CCN(C(=O)C3CCC3)C(C)C2)cc1 (stereo unspecified),Percent Effect,"30 µM, 30.03 µM",50.56%
CCC(=O)N1CCN(c2ccc(C(=O)OC)cc2)CC1C (stereo unspecified),Percent Effect,"30 µM, 30.03 µM",6.915%
COC(=O)c1ccc(N2CCN(C(=O)c3cc(C)no3)C(C)C2)cc1 (stereo unspecified),Percent Effect,"30.3 µM, […]",29.28%
COC(=O)c1ccc(N2CCN(C(=O)C3CC3)C(C)C2)cc1 (stereo unspecified),Percent Effect,"30 µM, 30.03 µM",-2.442%
COC(=O)c1ccc(N2CCN(C(=O)c3ccncc3)C(C)C2)cc1 (stereo unspecified),Percent Effect,"30 µM, 30.03 µM",41.83%
Cl.Nc1nc(Nc2ccccc2)cc(N2CCNCC2)n1,Percent Effect,"30.3 µM, […]",-11.41%
same,Percent Effect,"10 mM, 10 mM as filed; unlikely as a test dose",-70.99%
CN1CCN(C(=O)c2cccn2C)Cc2cccnc21,Percent Effect,"30.3 µM, […]",-5.91%
Cn1cccc1C(=O)N1CCN(CC2CC2)c2ncccc2C1,Percent Effect,"30 µM, 30.03 µM",57.2%
O=C(c1cccs1)N1CCN(CC2CC2)c2ncccc2C1,Percent Effect,"30 µM, 30.03 µM",-33.24%
Cc1nc(C(=O)NS(=O)(=O)c2cccc(C#N)c2)cs1,Percent Effect,"30.3 µM, […]",2.101%
COCC1c2c(cnn2CC2CC2)CCN1Cc1ccc(C)o1.O=C(O)C(F)(F)F.O=C(O)C(F)(F)F (stereo unspecified),Percent Effect,"30.3 µM, […]",-1.349%
O=C(NCCc1ccn(-c2ccccc2)n1)N1CCCC(O)C1 (stereo unspecified),Percent Effect,10 µM,103.1%
CCOC1CCCN(C(=O)c2nn(-c3ccccc3F)cc2O)C1 (stereo unspecified),Percent Effect,"30.3 µM, […]",-12.09%
CCOC1CCN(C(=O)NCCc2ccn(-c3ccccc3)n2)CC1,Percent Effect,10 µM,-34.62%
COc1ccccc1CNC(=O)N1CCCC(CO)C1 (stereo unspecified),Percent Effect,"30 µM, 30.03 µM",-45.66%
O=C(NCCc1ccn(-c2ccccc2)n1)N1CCCC(CO)C1 (stereo unspecified),Percent Effect,10 µM,104%
O=C(NCC1CCCN(C(=O)NCCc2ccccc2)C1)c1ccco1 (stereo unspecified),Percent Effect,"30.3 µM, […]",15.56%
O=C(NCCC1Cc2ccccc2C1)N1CCCC(O)C1 (stereo unspecified),Percent Effect,"30.3 µM, […]",-66.43%
O=C(NCc1nn(-c2ccccc2)c2c1CCC2)N1CCCC(O)C1 (stereo unspecified),Percent Effect,10 µM,-55.19%
CCOC1CCCN(C(=O)NCCc2ccn(-c3ccccc3)n2)C1 (stereo unspecified),Percent Effect,"30 µM, 30.03 µM",99.66%
CSc1ccccc1C(=O)N1C[C@H]2CC[C@@H]1CN(C(=O)N(C)C)C2,Percent Effect,"30 µM, 30.03 µM",-19.87%
O=C(O)C(F)(F)F.O=C([C@H]1CC[C@@H]2[C@@H](CCN2C2CCCC2)O1)N1CCOCC1,Percent Effect,"30.3 µM, […]",3.599%
Cc1ccc(CN2CCC3(CCC3NC(=O)c3ccn(C)c3)CC2)s1.O=C(O)C(F)(F)F (stereo unspecified),Percent Effect,"30 µM, 30.03 µM",-8.436%
